Rab9 prom act = Rab9 promoter activation; Huh7 Rab9 promoter-luciferase reporter, luminescence, 24 h; Potency, µM (series often up to 9.22 µM), most hits filed as activators; actives 2.8% (n = 320,000); AID 485297; further: nearly all actives have a fitted effect of over 60% in size
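Promoter activation is measured as luciferase luminescence in Huh7 cells stably transfected with a Rab9 promoter–luciferase construct, following 24 h compound exposure at 37 °C and 10 min reagent incubation at ambient temperature.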
NPC1 prom act = activates the NPC1 promoter; Huh7 NPC1 promoter luciferase reporter, 24 h; Potency, µM (highest dose often 9.22 µM), most hits filed as activators; actives 2.4% (n = 320,000); AID 485313; further: nearly all actives have a fitted effect of over 60% in size
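Luciferase expression driven by the NPC1 promoter was measured in stably transfected Huh7 cells after a 24 h compound incubation, using a luciferase reagent and a luminescence read.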
KinaseGlo FLuc = Kinase-Glo luciferase inhibition (counter-screen); Potency, µM (highest dose often 38.3 µM), usual class: inhibitors; AID 1379; Kinase-Glo luciferase, ATP luminescence, 8 min; actives 0.28% (n = 200,000); further: nearly all actives have a fitted effect of over 60% in size
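Inhibition of Kinase-Glo luciferase light generation was assessed at 10 uM ATP in pH 7.2 imidazole buffer, with luminescence measured after eight minutes at ambient temperature.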
FLuc counter = firefly luciferase modulation, counter-screen for miR-21 project; actives 6.9% (n = 360,000); AID 588342; P08659; Potency, µM (highest dose often 57.5 µM), hits mostly inhibitors; purified FLuc, Km substrates, luminescence inhibition; further: nearly all actives have a fitted effect of over 55% in size
Target sequence (P08659 whole entry, looked up): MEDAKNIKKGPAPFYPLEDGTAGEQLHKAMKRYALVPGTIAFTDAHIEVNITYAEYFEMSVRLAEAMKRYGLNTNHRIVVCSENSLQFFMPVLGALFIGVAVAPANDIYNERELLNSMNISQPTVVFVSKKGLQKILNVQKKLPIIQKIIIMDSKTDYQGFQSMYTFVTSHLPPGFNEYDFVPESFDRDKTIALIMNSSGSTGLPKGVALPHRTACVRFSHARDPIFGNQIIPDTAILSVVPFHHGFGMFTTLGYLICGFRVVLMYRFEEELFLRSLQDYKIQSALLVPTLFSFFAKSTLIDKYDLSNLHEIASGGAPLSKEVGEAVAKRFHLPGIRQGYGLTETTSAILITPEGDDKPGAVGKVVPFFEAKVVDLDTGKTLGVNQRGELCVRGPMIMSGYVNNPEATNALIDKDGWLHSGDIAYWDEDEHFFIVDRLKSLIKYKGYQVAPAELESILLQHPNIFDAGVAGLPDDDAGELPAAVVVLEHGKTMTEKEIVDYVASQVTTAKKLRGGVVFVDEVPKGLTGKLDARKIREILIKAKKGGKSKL
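Purified P. pyralis luciferase, 10 nM final, with Km-level 10 uM D-luciferin and 10 uM ATP in 50 mM Tris acetate pH 7.5, 10 mM Mg acetate, 0.01% Tween-20, 0.05% BSA; 6-point qHTS titration about 60 µM downward; luminescence read.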
SMN2 splice enh = SMN2 splice variant enhancement; HEK293 SMN2-luciferase splicing reporter, luminescence, 30-36 h; actives 2.8% (n = 210,000); Potency, µM (series often up to 46.1 µM), hits mostly activators; further: nearly all actives have a fitted effect of over 55% in size
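HEK293 cells carry an SMN2 […]–luciferase reporter in which exon 7 inclusion puts luciferase in frame. Cells were plated 10-12 h before compound addition, then incubated 30-36 h at 37C. ONE-Glo luminescence was read; sodium butyrate at 4.5 mM final served as control.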
ELG1 genotoxic = inducers of genotoxicity in HEK293T ELG1-luciferase cells | Potency, µM (doses to about 46 µM), hits mostly activators | actives 1.3% (n = 330,000) | HEK293T ELG1-luciferase reporter, luminescence, 16 h; further: nearly all actives have a fitted effect of over 60% in size
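HEK293T cells expressing luciferase-tagged ELG1 were treated with compound or DMSO for 16 hr at 37°C. Luciferase activity was then read after 30 min with ONE-Glo at room temperature; rising signal flags genetic stress.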
Large screens that a line does not name were inactive. Shown are actives, neighbours in structure and some others; about 7.3% of the full set was active somewhere. The call rests on the fitted dose curve; in most records, active means well fitted curve in the direction sought with a large enough effect; inconclusive means small, poorly fitted or top-dose-only effect, or another doubt; inactive means no such curve, though single readings can be large; an effect the other way counts as inactive or inconclusive.

Cc1ccc(CNC(=O)CSc2n[nH]c(-c3ccc(F)cc3)n2)cc1	none (no result: Rab9 prom act, NPC1 prom act, KinaseGlo FLuc, SMN2 splice enh, ELG1 genotoxic)
CCC1CCCCN1C(=O)Cn1c(=O)n(CC2CCC(C(=O)NC)CC2)c(=O)c2sccc21 (centres undefined)	none (no result: Rab9 prom act, NPC1 prom act, KinaseGlo FLuc, SMN2 splice enh, ELG1 genotoxic)
COc1ccc(S(=O)(=O)NCCc2sc(-c3cccnc3)nc2C)c(F)c1	none (no result: Rab9 prom act, NPC1 prom act, KinaseGlo FLuc, SMN2 splice enh, ELG1 genotoxic)
CCC(=O)Nc1ccc2nc(C3CC3)n(Cc3ccccc3)c(=O)c2c1	Rab9 prom act 3.55µM, NPC1 prom act inconclusive, FLuc counter inconclusive, SMN2 splice enh inconclusive, ELG1 genotoxic 8.2µM
NC(=O)c1cccc(-c2noc(-c3ccccc3F)n2)c1	Rab9 prom act 0.79µM, NPC1 prom act 0.89µM, FLuc counter 2.7µM, ELG1 genotoxic inconclusive (no result: KinaseGlo FLuc, SMN2 splice enh)
Cc1nc(Nc2ccccc2Cl)sc1C(=O)Nc1ccccc1	FLuc counter 19µM
CC(C)Sc1nc2sc(-c3ccccc3)cc2c(=O)n1N	none
Cc1ccc(C2=NC(=O)/C(=C/c3cc(O)c(O)c(Br)c3)S2)cc1	KinaseGlo FLuc 10µM, FLuc counter 8.49µM
C=CCOc1ccc(C(=O)NC2CCCCC2)cc1	Rab9 prom act inconclusive, NPC1 prom act inconclusive, FLuc counter 12µM, ELG1 genotoxic inconclusive (no result: SMN2 splice enh)
CCCNC(=O)Cn1nc(C)c2c(C)n(-c3ccccc3)nc2c1=O	none (no result: Rab9 prom act, NPC1 prom act, KinaseGlo FLuc, SMN2 splice enh, ELG1 genotoxic)
COc1cccc(C2C(C(=O)Nc3ccccc3)=C(C)Nc3nnnn32)c1OC (centres undefined)	none (no result: Rab9 prom act, NPC1 prom act, KinaseGlo FLuc, SMN2 splice enh, ELG1 genotoxic)
CCOC(=O)C1=C(O)c2ccccc2C(=O)/C1=C\c1ccc(CC)cc1	FLuc counter 3.38µM, SMN2 splice enh inconclusive
Cc1cc(C(=O)CSC(=S)SC(C)(C)C)ccc1Cl	none (no result: Rab9 prom act, NPC1 prom act, FLuc counter, ELG1 genotoxic)
Cc1c(C(=O)N(Cc2ccc(N(C)C)cc2)CC2CCCO2)oc2ccc(Br)cc12 (centres undefined)	none (no result: Rab9 prom act, NPC1 prom act, KinaseGlo FLuc, ELG1 genotoxic)
COc1ccc(CNC(=O)CCC2N=C3c4ccccc4N=C(SCc4cccc(F)c4)N3C2=O)cc1 (centres undefined)	none (no result: Rab9 prom act, NPC1 prom act, KinaseGlo FLuc, SMN2 splice enh, ELG1 genotoxic)
CC(=O)c1sc(NC(=O)c2cnc(Cl)c(Cl)c2)nc1C	FLuc counter inconclusive, ELG1 genotoxic inconclusive (no result: KinaseGlo FLuc, SMN2 splice enh)
Cc1ccc(Nc2nc(COC(=O)C3CC3)cs2)cc1	Rab9 prom act 3.2µM, NPC1 prom act inconclusive, FLuc counter 4.3µM, SMN2 splice enh inconclusive, ELG1 genotoxic inconclusive
COc1cc(OC)c(-c2nc(-c3ccncc3)no2)cc1OC	none (no result: KinaseGlo FLuc, SMN2 splice enh)
O=C(CSc1nnc(-c2ccccc2O)o1)N1CCCCC1	FLuc counter 11µM, ELG1 genotoxic inconclusive (no result: KinaseGlo FLuc, SMN2 splice enh)
Cc1nn(-c2ccccn2)c2c1-c1nc(N3CCOCC3)ncc1CC2	none
COc1cccc(C(=O)Nc2ccccc2-c2nc(-c3ccc(C)cc3)no2)c1	none (no result: Rab9 prom act, NPC1 prom act, KinaseGlo FLuc, SMN2 splice enh, ELG1 genotoxic)
O=C(/C=C/c1ccc(F)cc1)NC(=S)Nc1ccccc1O	NPC1 prom act inconclusive (no result: KinaseGlo FLuc, SMN2 splice enh)
COc1cccc2c1[C@H](CO)N1[C@H](C#N)[C@@H]3C[C@H](C(=O)O)[C@@H]([C@@H]1C2)N3C	none (no result: Rab9 prom act, NPC1 prom act, FLuc counter, ELG1 genotoxic)
CC(C)(C)c1ccc(C(=O)CCCN2CCC(OC(c3ccccc3)c3ccccc3)CC2)cc1	none (no result: KinaseGlo FLuc, FLuc counter, SMN2 splice enh, ELG1 genotoxic)
CCOc1ccc(-c2cc(C(=O)N3CCN(C)CC3)c3ccccc3n2)cc1	Rab9 prom act 2.5µM, NPC1 prom act 2.8µM, KinaseGlo FLuc inconclusive, FLuc counter 0.6µM, SMN2 splice enh 11µM, ELG1 genotoxic inconclusive
COc1c(Cl)cc(C(=O)N(Cc2ccc(C)o2)C2CCS(=O)(=O)C2)cc1Cl (centres undefined)	none (no result: Rab9 prom act, NPC1 prom act, KinaseGlo FLuc, ELG1 genotoxic)
COc1ccc(/C=C/C=C2\N=C(SC)SC2=O)cc1	FLuc counter 5.4µM (no result: SMN2 splice enh)
C/C(=N\Nc1cc(C)nc(-c2ccccc2O)n1)c1ccccc1O	FLuc counter 15µM (no result: KinaseGlo FLuc, SMN2 splice enh)
Cc1cc(Br)cc(C)c1NC(=O)c1cnc2ccccn2c1=O	none (no result: Rab9 prom act, NPC1 prom act, KinaseGlo FLuc, ELG1 genotoxic)
Cc1ccc(-c2cc(=O)c3cc(C)ccc3[nH]2)cc1	Rab9 prom act inconclusive, NPC1 prom act inconclusive, FLuc counter 0.67µM, SMN2 splice enh 2.2µM, ELG1 genotoxic inconclusive
Fc1ccccc1CSc1nc2ccccc2[nH]1	Rab9 prom act 1.3µM, NPC1 prom act 1.8µM, KinaseGlo FLuc inconclusive, FLuc counter 2.4µM, SMN2 splice enh 5.6µM, ELG1 genotoxic inconclusive
CCOC(=O)N1CCN(C(=O)CCSc2ccccc2)CC1	Rab9 prom act 2.82µM, NPC1 prom act inconclusive, FLuc counter 16.9µM, SMN2 splice enh inconclusive, ELG1 genotoxic 9.2µM
Cc1ccccc1-c1noc(-c2ccccc2C(=O)NCC2CCCO2)n1 (centres undefined)	FLuc counter 15.1µM (no result: KinaseGlo FLuc, SMN2 splice enh)
Cc1nnc(SCC2=C(C(=O)O)N3C(=O)[C@@H](NC(=O)Cn4cnnn4)[C@@H]3SC2)s1	none (no result: Rab9 prom act, NPC1 prom act, FLuc counter, ELG1 genotoxic)
COc1ccc2c(c1)C(=O)[C@H](OC(=O)NCc1ccco1)[C@@H](c1ccc(OC)c(Br)c1)O2	none (no result: Rab9 prom act, NPC1 prom act, FLuc counter, ELG1 genotoxic)

Screening results (PubChem)
